Source: PubChem BioAssay
A selection: hits, their analogues and other compounds. The true share with any hit is near 3.7%.
MITF act = increases MITF-driven TRPM1 promoter luciferase signal | 0.75% of 300,000 active | activation, % at 12.5 µM | SK-MEL-5 TRPM1-promoter luciferase, 24 h; % of positive control, neutral wells = 0;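 active means mean activation of at least 80% with every replicate also reaching 80%; inconclusive means mean reaches 80% but some replicate falls short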;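 further: 0% = neutral control wells and 100% = parthenolide positive control wells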
MLL AF4-AF9 inh = MLL-AF4/AF9 protein interaction inhibition; P42568; AlphaScreen, biotin-AF4 peptide binding to FLAG-AF9; inhibition, % at 10 µM; 0.47% of 350,000 active;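 active means every replicate reaching a set inhibition limit, whatever the replicate mean, cut at about 25% in these data; inconclusive means mean inhibition reaches that limit but some replicates miss it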;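 further: 0% = plate neutral control median and 100% = total signal loss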
Target sequence (P42568 whole entry, looked up): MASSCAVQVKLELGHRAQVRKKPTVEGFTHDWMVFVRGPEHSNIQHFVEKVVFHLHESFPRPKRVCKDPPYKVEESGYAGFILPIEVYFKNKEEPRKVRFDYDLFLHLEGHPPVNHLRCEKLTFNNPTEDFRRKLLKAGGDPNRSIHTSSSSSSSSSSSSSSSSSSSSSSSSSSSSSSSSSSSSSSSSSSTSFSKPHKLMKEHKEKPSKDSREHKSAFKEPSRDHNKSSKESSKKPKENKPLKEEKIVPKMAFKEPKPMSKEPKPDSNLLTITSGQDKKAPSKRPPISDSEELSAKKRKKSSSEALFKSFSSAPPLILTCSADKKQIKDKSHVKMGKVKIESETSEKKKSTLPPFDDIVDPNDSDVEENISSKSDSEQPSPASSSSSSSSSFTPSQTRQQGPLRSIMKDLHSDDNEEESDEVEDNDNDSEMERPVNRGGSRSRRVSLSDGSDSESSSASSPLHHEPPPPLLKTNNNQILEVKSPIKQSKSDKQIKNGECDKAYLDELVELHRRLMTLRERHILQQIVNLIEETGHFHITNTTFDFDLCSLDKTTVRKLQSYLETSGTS
esBAF inh = SWI/SNF esBAF complex inhibition. mouse ES cells, Bmi1-luciferase knock-in reporter, 24 h; 100% = twice the neutral-well signal. reporter increase, % at 12.5 µM. 2% of 350,000 active. AID 602393; in the data active means activation above about 40%; inconclusive means no clear call, values can overlap the other calls;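 further: 0% = median of the plate's neutral control wells and 100% = double that signal; a rise in the Bmi1 reporter signal indicates esBAF inhibition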
rRNA inh HTS = selective bacterial rRNA inhibition in E. coli; E. coli WT GFP vs humanized-ribosome RFP mutants, fluorescence, 24 h; active compounds read low; DMSO median 0, no signal -100; GFP signal change (wild-type ribosome), % (no concentration beside the values); 1.6% of 350,000 active;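 active means significant combined selectivity score with lowered wild-type GFP, culture density cut under 30%, mutant RFP and density less affected; inactive means any of these conditions unmet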
Wnt bcat act = Wnt/beta-catenin pathway activation; Wnt/beta-catenin reporter cell assay, activator, plate reader; activation, % at 9.35 µM; 1.2% of 300,000 active; AID 743398; in the data active means activation above about 30%, passing the limit was not always enough; inconclusive means no clear call, values can overlap the other calls;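 further: 0% = neutral control wells and 100% = positive control wells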
* hit, by the source's call; ? = inconclusive; nt = not tested or not shown; ! = not active in a repeat.

SMILES	MITF act	MLL AF4-AF9 inh	esBAF inh	rRNA inh HTS	Wnt bcat act
COc1cccc(CNc2ccc3c(c2)ncn3C)c1OC	29.0	5.0	21.5	11.0	6.4
Cn1c(N2CCN(C(=O)Nc3ccc(F)cc3)CC2)nc2ccccc21	1.0	nt	7.8	nt	-3.1
O=c1oc2ccccc2c(NCc2ccccc2)c1[N+](=O)[O-]	-11.0	3.7	nt	-21.0	-0.4
C[C@H](CO)N1C[C@H](C)[C@H](CN(C)S(=O)(=O)c2ccccc2)Oc2c(NS(=O)(=O)c3ccc(Cl)cc3)cccc2C1=O	nt	1.9	4.4	-1.5	nt
Cc1ccsc1CCNC(=O)C1CCC(=O)N(CCc2cccc(F)c2)C1 (stereo not given)	94.7*	-0.3	65.4*	3.1	26.4
Cc1nc(NC(=S)Nc2ccccc2)sc1C	53.9	-0.4	nt	-26.6*	79.7*
COc1cc(-c2ccc3c(=O)c4ccccc4sc3c2)cc(OC)c1OC	64.7	-2.9	47.2*	5.7	2.8
Nn1c(Nc2ccccc2)nc2ccccc21	63.9	nt	64.5*	nt	nt
COc1ccccc1C(=O)OCCc1ccccc1	141.2*	-3.7	78.4*	-34.3	-2.4
CCN(CC)C(=O)CSc1nc2ccccc2c(=O)n1-c1ccccc1OC	0.8	nt	-2.9	nt	nt
COc1ccc(CN(C)C[C@H]2OCCCC[C@H](C)Oc3ccc(NC(=O)Nc4ccc(C(F)(F)F)cc4)cc3C(=O)N([C@H](C)CO)C[C@H]2C)cc1	nt	5.0	-72.8	6.2	nt
O=S1(=O)CCN(OCc2ccc(F)cc2Cl)CC1	14.7	-0.6	nt	4.1	-1.5
Cn1c(CN2CCCC2)nc2cc(NC(=O)c3ccc(Cl)cc3)ccc21	25.8	-0.9	52.5*	6.6	1.9
Oc1[nH]c2ccccc2c1/C=N/N1CCCCC1	-0.5	nt	nt	nt	2.0
COc1ccc(OC)c(N(CC(=O)Nc2ccccc2)S(=O)(=O)c2ccccc2)c1	-6.4	-2.9	-4.5	-15.0	-2.3
OC[C@@H]1[C@@H](c2ccc(-c3ccc(F)cc3)cc2)[C@H]2CN(CCC(F)(F)F)CCCCN12	nt	10.4	nt	-58.6	nt
COc1ccc(-c2cc(-c3cc(OC)ccc3O)[nH]n2)cc1	nt	nt	53.6*	nt	nt
O=C(NCc1ccccc1)C1C(=O)Nc2ccccc2C(=O)N1Cc1ccccc1 (stereo not given)	nt	nt	nt	5.5	-7.7
Cn1c(COc2ccc(F)cc2)nc2ccccc21	nt	-5.7	64.5*	-8.7	9.7
CC(=O)N1CCN(CCS(=O)(=O)c2cc(Cl)ccc2Cl)CC1	-4.9	0.6	-3.2	3.6	4.4
COc1ccc(-c2csc(NC(C)c3nc4cc(Cl)c(N5CCCCC5)cc4n3CCCO)n2)cc1 (stereo not given)	0.8	1.8	-8.9	6.0	-3.8
COc1cc2c(cc1NC(=O)c1ccco1)CCCC2	40.4	5.0	76.4*	-32.5*	12.4
O=C(CSCc1ccccc1Cl)N1CCN(c2ccccn2)CC1	41.4	nt	58.1*	nt	nt
COc1ccc(S(=O)(=O)N2c3ccc(F)cc3CCC2C)cc1 (stereo not given)	nt	-1.6	nt	-28.2*	-21.3
CCn1ccnc1CN1CCc2c([nH]c3ccccc23)C1C(C)(C)C (stereo not given)	-12.2	19.9	-8.5	-55.6	-2.1
SMILES	MITF act	MLL AF4-AF9 inh	esBAF inh	rRNA inh HTS	Wnt bcat act
C[C@@H]1CCCCO[C@H](CN(C)C(=O)c2ccncc2)[C@H](C)CN([C@H](C)CO)C(=O)c2cc(NC(=O)NC3CCCCC3)ccc2O1	nt	nt	-1.0	-1.9	nt
O=C(NNc1nc2cc3c(cc2s1)OCO3)c1ccccc1	12.4	?	31.1	-7.8	5.0
Cc1ccc(SCc2c(C(=O)N/N=C/c3ccccc3)nnn2-c2nonc2N)cc1	nt	-4.0	nt	-16.3*	-0.2
Cc1ccc(C)c(-c2nnc(NC(=O)CCS(=O)(=O)c3ccccc3)o2)c1	-3.0	0.5	nt	-6.3	2.7
Cc1ccc(S(=O)(=O)n2nc(-c3ccco3)nc2SCc2ccccc2)cc1	47.4	nt	47.6*	nt	nt
Cc1cccc(C)c1NC(=S)N(Cc1ccccc1)Cc1cccs1	-0.9	-1.0	-8.8	-21.4*	0.2
CN(C)CCN=Cc1c(O)n(Cc2ccccc2)c(=O)c2ccccc12	2.3	9.9	-6.8	-24.0*	-1.0
NNC(=O)c1csc(Cc2c(Cl)sc3ccc(Cl)cc23)n1	2.4	1.6	-10.3	-30.8*	2.9
CSCC[C@H](NC(=O)N1CCn2c1nc1ccccc12)C(=O)N1CCCCC1	3.3	4.4	0.7	-17.1*	3.4
C=CCSc1nnc(-c2cc(Br)ccc2N)c(=O)[nH]1	-3.7	1.6	2.6	-5.8	0.3
CC(C)(C)C1CCC(=NNc2nc3ccccc3[nH]2)CC1 (stereo not given)	-5.0	10.4	nt	-23.0*	0.3
CCc1ccc(CNc2ccc3c(c2)ncn3CC)cc1	90.7*	15.9	75.2*	-1.9	29.4
CN1CCN(C(=S)Nc2cccc(S(=O)(=O)N(C)C)c2)CC1	4.7	0.1	nt	20.7	-1.4
C[C@H]1CCCCO[C@H](CN(C)C(=O)Nc2ccc(F)cc2)[C@@H](C)CN([C@@H](C)CO)C(=O)c2cc(NC(=O)Nc3ccc4c(c3)OCO4)ccc2O1	nt	32.3*!	50.9*!	1.2	0.6
COc1ccc(N=CC2=C(O)CCCC2=O)cc1	-1.5	nt	19.0	1.7	nt
CN(C)/C=C(\C#N)C(=O)Nc1ccc(F)cc1	56.2	nt	38.5	nt	nt
CCOC(=O)C1(Cc2cccc(OC)c2)CCCN(C(=O)c2cc(C)[nH]n2)C1 (stereo not given)	52.1	1.3	nt	8.9	11.3
CC(C)C[C@H]1COc2cccc(N3CCC[C@@H]3CO)c2S(=O)(=O)N1	nt	-1.9	nt	-20.5	-1.2
O=C(COc1ccccc1)N1c2ccccc2Sc2ccccc21	-8.1	-0.6	nt	-33.5*	0.1
COc1ccc(N/C=C/C(=O)c2ccc(C)cc2)c([N+](=O)[O-])c1	nt	nt	-7.9	nt	-2.7
C/C(=N\NC(=O)c1ccc(O)cc1)c1cccc(NC(=O)c2ccc(Cl)cc2)c1	nt	-4.7	52.5*	-35.0*	25.9
CC(=O)c1ccc(Nc2nc(C)cc(C)n2)cc1	66.3	-3.0	50.1*	6.7	21.8
CCC(=O)N1CC[C@H]2[C@H](CO)Nc3ccc(C#Cc4ccc(OC)cc4)cc3[C@H]21	nt	26.1*	nt	-3.5	nt
CNC[C@H]1Oc2c(NC(=O)c3cnccn3)cccc2C(=O)N([C@H](C)CO)C[C@@H]1C	nt	-6.0	1.0	5.3	nt
O=C(CN1CCOCC1)N1CC[C@@H]2[C@H](CO)Nc3ccc(-c4ccccc4F)cc3[C@@H]21	nt	nt	41.6*	-1.1	nt
CCn1c(SC(C)C(=O)NC2CCCC2)nc2cc(S(N)(=O)=O)ccc21 (stereo not given)	-9.3	-0.9	-4.6	5.3	47.6*
Cc1ccc(Nc2c(-c3ccc(N4CCOCC4)cc3)nc3cnccn23)cc1	37.8	-35.5	nt	-2.3	-4.8
CCCC#Cc1ccc2c(c1)COc1c3ccccc3nn1-2	51.4	1.2	1.2	3.8	?
Cc1ccc(NC(=S)NC(=O)C2CCCCC2)c(Br)c1	69.5	0.2	62.8*	-12.4	9.8
